The target of assay [1] is Lysosomal acid glucosylceramidase (Homo sapiens) (UniProt P04062). Put plainly: Glucocerebrosidase-p2 (AID 348; in the data active = potency below about 10 µM; also: potency is read from the fitted curve at half-maximal effect). The note with it: purified GBA, blue fluorogenic substrate, 40 min. A digest of the protocol: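 Compounds titrated from 0.6 nM upwards against 0.2 nM enzyme in pH 5.9 citric acid/KH2PO4, taurocholate, tween-20; blue fluorogenic substrate 80 uM, 40 min room temperature, stopped and read Ex 365/Em 440 for AC50.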

Assay [2] is described as follows: AP1 Signaling Pathway (AID 357). Also: % is scaled to controls: 0 for no effect and ±100 for the full control effect. The note with it: ME-180 AP-1-bla reporter, EGF-induced, beta-lactamase ratio, 5 h; at 7.69 µM (top of the series) unless noted. Summed up: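 A ratiometric CCF4 readout (405 nm excitation; 460 and 530 nm emission) quantified AP-1-driven beta-lactamase in ME-180 cells after 5 h with compound and EC50 EGF; AC50 values were derived for activators and inhibitors.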

Assay [3] can be described thus: NFAT Signaling Pathway (AID 444).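 Also: carbachol stimulus at about its EC50 of 1 µM final; % is scaled to controls: 0 for no effect and ±100 for the full control effect.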 The note with it: Jurkat NFAT-bla M1, carbachol, beta-lactamase ratio, 5 h; at 7.69 µM (top of the series) unless noted. Summed up: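 Read-out: CCF4 FRET ratio (460 nm/530 nm) after 1 h RT dye loading, used for %activity and AC50 from titration series. Cells: Jurkat NFAT-β-lactamase/M1 line, treated with compound plus 1 uM carbachol for 5 h, 37 °C.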

Assay [4] in a line: Stat Signaling Pathway (AID 446).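 Also: ME-180 cervical cancer cells given 40 pM IL-6 alongside compound; SIE-controlled beta-lactamase reporter measured as 460/530 nm FRET emission ratio; % is scaled to controls: 0 for no effect and ±100 for the full control effect.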 The note with it: ME-180 SIE beta-lactamase reporter, IL-6 stimulated, 5 h; at 7.69 µM (top of the series) unless noted. Summed up: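 Reporter line: ME-180 cervical carcinoma, SIE-beta-lactamase. Treatment: compound with 40 pM IL-6, 5 hrs, 37 C, in low-serum OPTI-MEM with 10 mM HEPES pH 7.3. Detection: 460/530 nm fluorescence.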
Assay [5] deals with Glucocorticoid receptor (Homo sapiens) (UniProt P04150). Kind of assay: GR-GFP Redistribution (AID 450;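 active = compounds whose dose series gives a full or clear partial fitted curve of increased nuclear translocation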; also: potency is read from the fitted curve at half-maximal effect). The note with it: U2OS GR-GFP nuclear translocation, laser cytometry, 2 h.
The target is the same in assay [6]. Put plainly: GR-EFC Redistribution (AID 451; calls by dose curve; also: potency is read from the fitted curve at half-maximal effect). Conditions: CHO-K1 GR-EFC translocation, beta-gal luminescence, 2 h. A digest of the protocol: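 Translocation of GR-ED fusion to nuclear EA restores b-gal, read by luminescence after 1 h room-temperature detection. Engineered CHO-K1 biosensor cells, 1,000/well, exposed 2 h at 37 C to titrations up to 46 uM final.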

Assay [7] concerns the target Mitogen-activated protein kinase 10 (Mus musculus) (UniProt Q61831). Put plainly: JNK3 AlphaScreen Assay (AID 530).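 Also: kinase came from lysate of stimulated human HepG2 cells; signal reports phosphorylation of biotinylated GST-cJun 1-79 at Ser73 with 10 µM ATP; % is scaled to controls: 0 for no effect and ±100 for the full control effect.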 The note with it: JNK3 lysate, c-Jun phosphorylation; series mostly up to 11.4 µM. Summed up: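 Room-temperature AlphaScreen kinase assay; pre-activated HepG2 lysate as JNK3 source, biotin-GST-cJun(1-79) substrate, 10 uM ATP, compound 15 min preincubation.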
Background: In Alpha technology, singlet oxygen from a donor bead excites a nearby acceptor bead.

The target of assay [8] is 3',5'-cyclic-AMP phosphodiesterase 4B (Homo sapiens) (UniProt Q07343). Kind of assay: qHTS Assay for Inhibitors of PDE-IV (AID 607; active = well fitted activation curve with a large enough effect in the main read-out, with a control signal flat, not every such curve was filed as active; also: % of control where 0% means no effect). The note with it: HEK293 ACTOne CNG channel cells, membrane potential fluorescence; series mostly up to 22.9 µM. A digest of the protocol: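 Cell-based read-out of cAMP via a modified cyclic nucleotide-gated channel and membrane potential dye (535/590 nm) in HEK293 cells expressing PDE4 endogenously. Compounds tested up to 22.9 uM final; 100 uM RO 20-1724 reference.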
(qHTS replaces the single test concentration by a dilution series.)

SMILES strings stand for the structures. Values without a mark were called inactive. Inconclusive results are not listed. Activity calls are given as the source filed them. Unless noted, calls follow the shape of the dose curve; as a rule, active = well fitted curve in either direction with a large enough effect (not every such curve was filed as active); inconclusive = small, poorly fitted or top-dose-only effect, or another doubt; inactive = flat fitted curve, though single readings scatter.

3',5'-cyclic-AMP phosphodiesterase 4B (Homo sapiens), sequence (Q07343 whole entry, looked up): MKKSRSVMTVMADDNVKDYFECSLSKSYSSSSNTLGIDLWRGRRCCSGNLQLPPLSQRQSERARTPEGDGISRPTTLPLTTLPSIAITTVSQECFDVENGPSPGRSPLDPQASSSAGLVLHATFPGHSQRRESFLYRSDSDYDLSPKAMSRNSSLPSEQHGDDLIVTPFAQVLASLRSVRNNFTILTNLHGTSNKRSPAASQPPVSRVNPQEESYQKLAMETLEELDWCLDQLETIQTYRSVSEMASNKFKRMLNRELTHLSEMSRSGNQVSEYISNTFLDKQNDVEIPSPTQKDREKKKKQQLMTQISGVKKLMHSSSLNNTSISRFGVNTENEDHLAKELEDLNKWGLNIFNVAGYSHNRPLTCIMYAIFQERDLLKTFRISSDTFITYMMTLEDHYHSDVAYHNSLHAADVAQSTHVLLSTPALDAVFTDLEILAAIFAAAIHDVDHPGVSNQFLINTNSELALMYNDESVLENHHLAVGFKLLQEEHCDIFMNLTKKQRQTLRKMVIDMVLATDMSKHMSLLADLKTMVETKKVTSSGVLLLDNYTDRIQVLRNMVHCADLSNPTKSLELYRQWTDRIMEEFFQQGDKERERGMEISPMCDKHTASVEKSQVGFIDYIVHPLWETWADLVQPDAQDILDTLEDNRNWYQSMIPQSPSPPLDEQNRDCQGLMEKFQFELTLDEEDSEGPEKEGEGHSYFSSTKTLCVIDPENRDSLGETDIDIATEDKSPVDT
Glucocorticoid receptor (Homo sapiens), sequence (P04150 whole entry, looked up, the tested form may be a part): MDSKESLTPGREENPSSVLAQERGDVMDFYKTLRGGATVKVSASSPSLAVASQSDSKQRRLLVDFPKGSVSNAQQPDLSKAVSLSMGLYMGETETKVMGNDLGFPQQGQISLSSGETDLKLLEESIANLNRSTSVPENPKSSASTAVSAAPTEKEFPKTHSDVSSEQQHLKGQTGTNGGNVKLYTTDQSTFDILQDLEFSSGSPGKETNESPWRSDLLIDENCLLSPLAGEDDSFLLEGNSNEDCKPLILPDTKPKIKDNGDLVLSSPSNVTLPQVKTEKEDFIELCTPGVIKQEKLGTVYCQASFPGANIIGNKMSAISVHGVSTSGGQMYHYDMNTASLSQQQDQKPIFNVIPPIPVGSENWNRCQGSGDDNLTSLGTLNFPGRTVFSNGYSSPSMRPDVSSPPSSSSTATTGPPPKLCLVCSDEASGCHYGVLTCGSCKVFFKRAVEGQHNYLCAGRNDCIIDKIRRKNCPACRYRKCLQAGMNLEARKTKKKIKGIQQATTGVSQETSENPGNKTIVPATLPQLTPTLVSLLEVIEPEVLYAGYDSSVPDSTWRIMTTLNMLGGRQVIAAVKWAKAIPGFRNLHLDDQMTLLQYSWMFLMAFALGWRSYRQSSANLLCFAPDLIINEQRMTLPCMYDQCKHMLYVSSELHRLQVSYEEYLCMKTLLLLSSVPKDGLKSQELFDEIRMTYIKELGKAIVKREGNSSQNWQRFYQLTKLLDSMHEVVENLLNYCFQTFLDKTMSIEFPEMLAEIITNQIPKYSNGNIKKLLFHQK
Lysosomal acid glucosylceramidase (Homo sapiens), sequence (P04062 whole entry, looked up): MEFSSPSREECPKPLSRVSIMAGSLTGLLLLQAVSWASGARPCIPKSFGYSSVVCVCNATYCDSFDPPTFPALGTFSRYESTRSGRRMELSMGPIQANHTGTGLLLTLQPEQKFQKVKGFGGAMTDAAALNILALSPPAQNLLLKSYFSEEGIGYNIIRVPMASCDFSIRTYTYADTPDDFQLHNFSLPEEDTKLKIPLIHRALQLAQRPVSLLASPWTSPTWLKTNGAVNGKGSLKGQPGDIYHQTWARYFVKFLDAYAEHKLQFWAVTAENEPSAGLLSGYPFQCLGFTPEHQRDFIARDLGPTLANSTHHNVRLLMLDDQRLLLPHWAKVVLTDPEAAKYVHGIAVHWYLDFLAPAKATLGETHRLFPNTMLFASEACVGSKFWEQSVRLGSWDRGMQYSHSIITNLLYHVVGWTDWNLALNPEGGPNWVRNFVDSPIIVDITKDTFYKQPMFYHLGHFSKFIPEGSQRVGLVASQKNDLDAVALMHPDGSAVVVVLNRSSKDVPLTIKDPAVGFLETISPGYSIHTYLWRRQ

Regarding `FC(F)(F)c1cc(NC(=S)N2c3ccccc3-n3cccc3[C@H]2c2cccnc2)cc(C(F)(F)F)c1`, the Potency in assay [1] was above 11.4 µM; in assay [5], above 46 µM; in assay [6], above 9.22 µM. In addition, the activity change, negative = inhibition in assay [2] was -2.69%; in assay [3], 16.9%. For the same compound, in assay [4], the activity, negative = inhibition is -5.05%. Moreover, the Potency entry in assay [7] and in assay [8] was “inactive” throughout.

For the compound `O[C@H]([C@H](O)[C@@H](O)c1nc2ccccc2[nH]1)[C@@H](O)c1nc2ccccc2[nH]1`, the results for the Potency in assay [1], in assay [5] and in assay [6] were above 11.4 µM, above 46 µM and above 9.22 µM, respectively. Besides, the activity change, negative = inhibition in assay [2] was 6.21%; in assay [3], 19.9%. Also, the activity, negative = inhibition in assay [4] was 6.86%. The Potency entry in assay [7] and in assay [8] was “inactive” throughout.

Turning to `CC1(C)CC(=O)C(C(c2cccc(O)c2O)C2C(=O)CC(C)(C)CC2=O)C(=O)C1`, the Potency in assay [1] is above 11.4 µM; in assay [5] it was above 46 µM; in assay [6], above 9.22 µM. In addition, the figures for the activity change, negative = inhibition in assay [2] and in assay [3] were -0.68% and 2.55%, respectively. Further, the activity, negative = inhibition in assay [4] was 1.05%. Also, the Potency result in assay [7] and in assay [8] was “inactive” throughout.

Take `O=C(O)CSc1ccc(N=C=S)cc1`: the Potency in assay [1] is above 11.4 µM; in assay [5] it was above 46 µM; in assay [6], above 9.22 µM. In addition, the activity change, negative = inhibition in assay [2] was 7.13%; in assay [3], 27.9%. The activity, negative = inhibition in assay [4] was 5.22%. Further, the Potency entry in assay [7] and in assay [8] was “inactive” throughout.

On to `NC(N)=NC(N)=Nc1ccc(C(=O)O)cc1`, for which the Potency is above 11.4 µM in assay [1], above 46 µM in assay [5] and above 9.22 µM in assay [6]. The values for the activity change, negative = inhibition in assay [2] and in assay [3] were 7% and 6.33%, respectively. Also, the activity, negative = inhibition in assay [4] was 16.2%. For the same compound, the Potency result in assay [7] and in assay [8] was “inactive” in each case.

Turning to `CC1(C)CC(Nc2ccc(Nc3ccccc3)cc2)CC(C)(C)N1`, the Potency in assay [1] was above 11.4 µM; in assay [5] it was above 46 µM; in assay [6], above 9.22 µM. In addition, the activity change, negative = inhibition was -24.4% in assay [2] and 6.65% in assay [3]. Further, in assay [4], the activity, negative = inhibition was -6.18%. Further, the Potency entry in assay [7] and in assay [8] was “inactive” each time.

As to `O=C(O)C(F)(F)C(F)(F)C(F)(F)C(F)(F)C(=O)O`, the Potency in assay [1] is above 11.4 µM; in assay [5] it was above 46 µM; in assay [6], above 9.22 µM. The activity change, negative = inhibition is -0.129% in assay [2] and 6.75% in assay [3]. For the same compound, the activity, negative = inhibition in assay [4] is 5.2%. For the same compound, the Potency entry in assay [7] and in assay [8] was “inactive” throughout.

As for `CN(C)Cc1cc(C(C)(C)C)cc(CNC2CCCCC2)c1O`, the Potency was above 11.4 µM in assay [1], above 46 µM in assay [5] and above 9.22 µM in assay [6]. For the same compound, the activity change, negative = inhibition in assay [2] is -6.47%; in assay [3] it was -20.6%. Moreover, in assay [4], the activity, negative = inhibition was 7.16%. Also, the Potency result in assay [7] and in assay [8] was “inactive” in each case.

With `O=C(O)c1cc(C(=O)O)cc(N2C(=O)c3ccccc3C2=O)c1`, the figures for the Potency in assay [1], in assay [5] and in assay [6] were above 11.4 µM, above 46 µM and above 9.22 µM, respectively. Moreover, the activity change, negative = inhibition in assay [2] is 4.16%; in assay [3], 6.56%. In addition, the activity, negative = inhibition in assay [4] was -2.79%. Besides, the Potency result in assay [7] and in assay [8] was “inactive” each time.

On to `Nc1nc2c(c(=O)[nH]1)CN(CCCN1CCOCC1)CN2`, for which the values for the Potency in assay [1], in assay [5] and in assay [6] were above 11.4 µM, above 46 µM and above 9.22 µM, respectively. The activity change, negative = inhibition was 1.77% in assay [2] and 5.13% in assay [3]. The activity, negative = inhibition in assay [4] is 12.2%. The Potency result in assay [7] and in assay [8] was “inactive” in each case.

With `CN(C(=O)c1ccncc1)c1ccccc1`, the Potency in assay [1] is above 11.4 µM; in assay [5], above 46 µM; in assay [6], above 9.22 µM. For the same compound, the figures for the activity change, negative = inhibition in assay [2] and in assay [3] were -3.23% and 6.33%, respectively. For the same compound, the activity, negative = inhibition in assay [4] is 0.69%. Besides, the Potency result in assay [7] and in assay [8] was “inactive” throughout.

Turning to `CC(C)[C@H](N=Cc1ccccc1O)C(=O)O`, the Potency in assay [1] was above 11.4 µM; in assay [5], above 46 µM; in assay [6], above 9.22 µM. The results for the activity change, negative = inhibition in assay [2] and in assay [3] were -4.87% and 4.44%, respectively. Moreover, the activity, negative = inhibition in assay [4] was -0.012%. Further, the Potency result in assay [7] and in assay [8] was “inactive” in each case.

As for `O=C(O)Cc1cccc2c(=O)cc(-c3ccccc3)oc12`, the Potency in assay [1] is above 11.4 µM; in assay [5], above 46 µM; in assay [6], above 9.22 µM. For the same compound, the activity change, negative = inhibition in assay [2] was -1.49%; in assay [3], -5.58%. Besides, in assay [4], the activity, negative = inhibition was -3.42%. Moreover, the Potency entry in assay [7] and in assay [8] was “inactive” in each case.

`Nc1nc(-c2ccccc2)c(CC(=O)O)s1`: the Potency in assay [1] was above 11.4 µM; in assay [5], above 46 µM; in assay [6] it was above 9.22 µM. Moreover, the values for the activity change, negative = inhibition in assay [2] and in assay [3] were 0.597% and 18.8%, respectively. Further, the activity, negative = inhibition in assay [4] was 0.225%. For the same compound, the Potency entry in assay [7] and in assay [8] was “inactive” throughout.

As for `[N-]=[N+]=CC(=O)COC(=O)c1ccccc1`, the Potency in assay [1] was above 11.4 µM; in assay [5], above 46 µM; in assay [6], above 9.22 µM. In addition, the figures for the activity change, negative = inhibition in assay [2] and in assay [3] were 9.2% and 16.5%, respectively. Besides, in assay [4], the activity, negative = inhibition is -0.859%. The Potency result in assay [7] and in assay [8] was “inactive” in each case.

Turning to `Ic1ccc2c(c1)N(c1ccccc1)c1cc(Nc3ccc4nc5ccc(I)cc5[n+](-c5ccccc5)c4c3)ccc1N2`, the Potency was 7.99 µM (active) in assay [1], above 46 µM in assay [5] and above 9.22 µM in assay [6]. In addition, the activity change, negative = inhibition in assay [2] was -4%; in assay [3] it was -3.73%. For the same compound, in assay [4], the activity, negative = inhibition is -4.86%. Moreover, the Potency entry in assay [7] and in assay [8] was “inactive” each time.

The record behind these values is PubChem BioAssay (NCATS).
